PubChem BioAssay (NCI)
Compounds without any hit were thinned out: in the full panel of roughly 79,000, 15% have a hit. The source made the active and inactive calls. Cut-off read from the data, not from the text of the source: active = growth inhibition above about 70%; inactive = the rest. Where a SMILES comes first, the peptide text is derived from it. [ ]: non-standard residue; d: D form. The star is where a group is joined. NMeAc5c = CNC1(C(=O)O)CCCC1; Boc = CC(C)(C)OC(=O)*; OBn = c1ccc(CO*)cc1

Columns and labels:
[1] = NCI Yeast Anticancer Drug Screen. Data for the rad50 strain (AID 155);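 note: 0% = growth of vehicle-only cultures of the same strain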; settings: S. cerevisiae rad50 strain growth inhibition; at 50.0 µM; stronger effect = higher value
Method in brief: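 Readout: growth inhibition relative to vehicle-treated cultures. Compound exposure was carried out in a genetically defined yeast strain deficient in DNA damage repair.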

[2] = NCI Yeast Anticancer Drug Screen. Data for the mec2-1 strain (AID 157); settings: S. cerevisiae mec2-1 strain, at 50.0 µM, stronger effect = higher value
Method in brief: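 Test agents were screened against the mec2-1 yeast strain, with defined DNA repair or cell cycle alteration. Growth was scored as inhibition against vehicle-only controls.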

[3] = NCI Yeast Anticancer Drug Screen. Data for the sgs1 mgt1 strain (AID 161);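 note: 0% = growth of cultures given vehicle only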; settings: S. cerevisiae sgs1 mgt1 strain, at 50.0 µM, stronger effect = higher value
Method in brief: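 Test agents were incubated with a DNA-repair-mutant yeast strain. Growth was then read and compared against vehicle-treated controls.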

[4] = NCI Yeast Anticancer Drug Screen. Data for the cln2 rad14 strain (AID 165);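 note: 0% = growth equal to vehicle treated cultures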; settings: S. cerevisiae cln2 rad14 strain, at 50.0 µM, stronger effect = higher value
Method in brief: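 Growth of compound-exposed yeast (cln2 rad14 genotype) measured and expressed as inhibition relative to vehicle.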

[5] = NCI Yeast Anticancer Drug Screen. Data for the bub3 strain (AID 167); settings: S. cerevisiae bub3 mutant strain, at 50.0 µM, stronger effect = higher value
Method in brief: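 Readout: yeast growth inhibition, expressed relative to vehicle-only wells. The test organism is a mutant strain from a panel with lesions in DNA repair or checkpoint genes.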

[6] = NCI Yeast Anticancer Drug Screen. Data for the mlh1 rad18 strain (AID 175); settings: S. cerevisiae mlh1 rad18 strain growth inhibition; at 50.0 µM; stronger effect = higher value
Method in brief: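 In this whole-cell yeast screen, a strain with altered DNA damage repair is challenged with compound, and its growth is measured against matched vehicle-treated controls.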

Measured: growth inhibition

COc1c2c(cc3c1C1(O)Cc4ccc5c(c4C[N+]1(C)CC3)OCO5)OCO2 (configuration not stated)
inactive: [1] 10.8% | [2] 3.05% | [3] -5.3% | [4] -1.15% | [5] -4.25% | [6] -60.8%

Cc1cc2ccccc2n1S(=O)(=O)c1ccccc1
inactive: [1] 54% | [2] 45.4% | [3] 18.4% | [4] 35% | [5] 61% | [6] 66.3%

CC1=CC(=O)C(=O)c2ccccc21
inactive: [1] -34.9% | [2] -9.65% | [3] -5.5% | [4] 10.4% | [5] -4.4% | [6] -4.9%

O=C(Nc1ccc(C2=NCCN2)cc1)c1ccc(C(=O)Nc2ccc(C3=NCCN3)cc2)cc1
inactive: [1] -3.1% | [2] 7.45% | [3] 0.95% | [4] 2% | [5] 9.4% | [6] -19.6%

COc1ccc(/C(=N/NC(=O)NN)C(c2ccc(OC)cc2)C2(O)CNc3c(Cl)cc(Cl)cc32)cc1 (configuration not stated)
inactive: [1] 1.75% | [2] 14.4% | [3] -9.15% | [4] -16.4% | [5] 16.4% | [6] 12.7%

Cc1no[n+]([O-])c1NC(=O)OCc1ccccc1
inactive: [1] -1.8% | [2] -11% | [3] -2.6% | [4] -37.8% | [5] -15.3% | [6] 6.9%

N#CCCC(=O)O
inactive: [1] 17.6% | [2] 0.45% | [3] 11.7% | [4] 3.45% | [5] 2.5% | [6] 15.8%

COc1ccccc1C1OC2=C(Nc3ccc(Cl)cc3N2)C1=O (configuration not stated)
inactive: [1] -6.5% | [2] -17.8% | [3] -17.5% | [4] -7% | [5] -23.7% | [6] -2.95%

N=S(=O)(c1ccccc1)c1ccccc1[N+](=O)[O-] (configuration not stated)
inactive: [1] 41.4% | [2] 17.9% | [3] 56% | [4] 49.5% | [5] 19.5% | [6] 57.2%

COc1nc(OC)c2[nH]cnc2n1
inactive: [1] 17.6% | [2] 15.3% | [3] 13.1% | [4] -38.7% | [5] -1.35% | [6] 14.7%

CSc1nc(NC2OCC(O)C(O)C2O)cc(=O)[nH]1 (configuration not stated)
inactive: [1] 7.75% | [2] -0.95% | [3] 10.8% | [4] -2.25% | [5] -13.8% | [6] 1.3%

CC1(C)OC2(CC1C1(C)C=CC(=O)O1)CC1C(O)(CCC34CC13C(=O)OC4c1ccoc1)O2 (configuration not stated)
inactive: [1] 3.95% | [2] -17.3% | [3] 3.15% | [4] 6.2% | [5] -3.1% | [6] 10.2%

CC(C)CCCC(C)C1CCC2C3C=C(C(=O)O)C(C)(CCC(=O)O)C3CCC12C (configuration not stated)
inactive: [1] 45% | [2] 32% | [3] 42% | [4] 7.7% | [5] -2.15% | [6] 44.1%

O=C1c2ccccc2C(=O)c2c1cc1c(c2O)OCO1
inactive: [1] 23.4% | [2] 13.4% | [3] 20.1% | [4] -10.2% | [5] -38% | [6] 46.9%

COc1cc2c3c(c1)-c1c(ccc(OC)c1Oc1nnnn1-c1ccccc1)CC3N(C)CC2 (configuration not stated)
active: [6] 80.5%
inactive: [1] 30.4% | [2] 26.2% | [3] 28.9% | [4] 52.4% | [5] 27.8%

Nc1ccc([N+](=O)[O-])cc1F
inactive: [1] -18.6% | [2] -9.05% | [3] -9.85% | [4] -20.9% | [5] 3.95% | [6] -0.95%

CCCCCCC1(/C=C/c2ccc(Cl)cc2Cl)OCCCO1
inactive: [1] 3.3% | [2] 9.1% | [3] -5.45% | [4] -2.75% | [5] 11.8% | [6] 3.65%

NC(=O)C(=O)NNC(=O)Nc1ccc(Cl)cc1
inactive: [1] 16.8% | [2] 12.3% | [3] 7.8% | [4] -13.3% | [5] 1.75% | [6] 20.8%

CC(=O)OC1(C(=O)O)CCCCC1
inactive: [1] 5.8% | [2] 14% | [3] -0.05% | [4] -19.9% | [5] 5.25% | [6] 9.65%

COC(=O)CC(c1ccc2c(c1)OCO2)N1CCOCC1 (configuration not stated)
inactive: [1] -6.3% | [2] 31.3% | [3] 19.5% | [4] -6.1% | [5] 21.2% | [6] 42.9%

Cc1c2c(cc3c(=O)ccn(CCN(C)C)c13)c(=O)ccn2CCN(C)C
inactive: [1] -71.1% | [2] -22.8% | [3] -11.8% | [4] 14.3% | [5] -20.4% | [6] -16.4%

Cc1nn(C(=O)c2ccc(Cl)cc2)c2c1C(c1ccccc1O)SC(N)=N2 (configuration not stated)
inactive: [1] -29.9% | [2] -47.1% | [3] -30.1% | [4] -1.45% | [5] -11.5% | [6] -25.1%

CN(C(=O)C(Cc1ccccc1)NC(=O)OC(C)(C)C)C1(C(=O)NC(Cc2ccccc2)C(=O)OCc2ccccc2)CCCC1 (stereo not drawn) (Boc-Phe-[NMeAc5c]-Phe-OBn; configuration not given here)
inactive: [1] -3.35% | [2] 15.6% | [3] -4.5% | [4] 11.8% | [5] 8.6% | [6] 13.6%

Clc1ccc2noc(-c3ccccc3)c2c1
inactive: [1] 22.6% | [2] 3.05% | [3] 4% | [4] 0.85% | [5] 0.7% | [6] 23.6%

COC(=O)c1c(C)cc(OC(=O)c2c(C)cc(OC)c(C)c2OC)c(C)c1O
inactive: [1] 14.6% | [2] 3.5% | [3] -2.15% | [4] 10.4% | [5] -0.65% | [6] 4.65%

CC(C)CC(CC(C)C)OC(=O)Nc1ccccc1
inactive: [1] -1% | [2] 17.3% | [3] 9.05% | [4] 33.6% | [5] 30.1% | [6] 25.9%

CNC(=O)CN(CC(N)=O)C(=O)NC
inactive: [1] -29.5% | [2] -20.3% | [3] -27.6% | [4] 0.65% | [5] -23% | [6] -35%

COC(=O)CNC(=O)C1CSC(C)(C)N1C=O (configuration not stated)
inactive: [1] -5.25% | [2] -9.85% | [3] 10.2% | [4] 2.4% | [5] 47.9% | [6] -6.2%

CCOC(=O)c1oc2cc(O)cc(O)c2c(=O)c1-c1ccc(OC)cc1
inactive: [1] 7.8% | [2] -30.4% | [3] 11.6% | [4] 11.1% | [5] 3.1% | [6] 0.35%

O=c1[nH]c2cc([N+](=O)[O-])ccc2nc1/C=C(\O)c1ccco1
inactive: [1] 7.7% | [2] -14.2% | [3] 7.9% | [4] -0.65% | [5] -18.7% | [6] 22.1%

O=C(/C(=C\c1ccccc1)c1ccccc1)c1ccccc1
inactive: [1] 25.1% | [2] 32.8% | [3] 26.4% | [4] -75.2% | [5] 28.2% | [6] 21.4%

COc1ccc(CC(O)CN2CCC(CCN)CC2)cc1 (configuration not stated)
inactive: [1] -19.8% | [2] -7.45% | [3] -12.2% | [4] -47.9% | [5] 23.6% | [6] -5.65%

CC(C)(C)OC(=O)c1cccc(Br)c1
inactive: [1] -8.1% | [2] -12.8% | [3] -4.55% | [4] 15.2% | [5] 12.8% | [6] 11.1%

O=C(c1nc2ccc(Cl)cc2[nH]c1=O)C(O)c1ccco1 (configuration not stated)
inactive: [1] -21.4% | [2] 3.2% | [3] -20.2% | [4] -1.4% | [5] -24.7% | [6] -13.2%

CC1C=CCC2C(=O)OC(=O)C12 (configuration not stated)
inactive: [1] 10.3% | [2] -1.65% | [3] -4.65% | [4] -3.8% | [5] -0.75% | [6] 15.6%

CCOc1ccc(C(CC)c2cc3c(cc2OC)OCO3)cc1 (configuration not stated)
inactive: [1] -1.95% | [2] -0.1% | [3] -9.35% | [4] -42.8% | [5] 6% | [6] -1.7%

Nc1cc(Cl)cc2[nH]c(=O)c3cc(Cl)ccc3c12
inactive: [1] 39.8% | [2] 7.25% | [3] 13.6% | [4] 5.35% | [5] 17.2% | [6] 38%

c1ccc(C2SCc3nc4cc5ccccc5cc4n32)cc1 (configuration not stated)
inactive: [1] -21.6% | [2] 6.4% | [3] 17.1% | [4] 12% | [5] -17% | [6] 16.8%

c1cncc(Cc2nc3ccccc3[nH]2)c1
inactive: [1] -26.9% | [2] -2.5% | [3] -22.9% | [4] -11.7% | [5] -5.1% | [6] -34%

O=[N+]([O-])c1ccc(OCc2ccc(CBr)cc2)c(Cl)c1
inactive: [1] 4.1% | [2] 29.6% | [3] 15.4% | [4] -13.7% | [5] 16% | [6] 22.5%

CC(C)C(O)(C(=O)O)C(C)C
inactive: [1] 11.1% | [2] -11% | [3] -4.1% | [4] -4.3% | [5] -17.9% | [6] -1.15%

CCOC(=O)NC(Nc1ccc(C(=O)O)cc1)(C(F)(F)F)C(F)(F)F
inactive: [1] -5.75% | [2] -10.8% | [3] -38.5% | [4] 18.6% | [5] 4.65% | [6] 11.4%
